Measured values: PubChem BioAssay AID1159580 (chemical genetic matrix, 2015)
About 2,000 (36%) of roughly 5,500 compounds were called active. Roughly 18% stayed inconclusive and do not appear here. No stated cut-off is given here; in the data, active means normalized growth mostly below about 0.91 (no sharp cut-off); inconclusive means no clear call, values can overlap the other calls; inactive means mostly above about 0.92. Some of the results follow.

Test: chemical genetic growth profiling, strain panel (AID 1159580);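 further: tested at 20 µM; growth read once vehicle control cultures reached saturation at 30 °C; 1 = growth at the plate median or of vehicle wells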
Conditions: S. cerevisiae deletion strains, growth OD

Measured: normalized growth

CN=C(NC#N)NCCSCc1nc(N=C(N)N)cs1
inactive: locus YAL021C, strain ccr4, stronger effect = lower value 0.966 | locus YAL026C, strain drs2, stronger effect = lower value 0.981 | locus YAL030W, strain snc1, stronger effect = lower value 0.998 | locus YBL061C, strain skt5, stronger effect = lower value 0.988 | locus YBR009C, strain hhf1, stronger effect = lower value 0.99 | locus YBR023C, strain chs3, stronger effect = lower value 0.991 | locus YBR171W, strain sec66, stronger effect = lower value 0.975 | locus YBR231C, strain swc5, stronger effect = lower value 0.986 | locus YBR279W, strain paf1, stronger effect = lower value 0.99 | locus YCL011C, strain gbp2, stronger effect = lower value 0.966 | locus YCL016C, strain dcc1, stronger effect = lower value 0.984 | locus YCL061C, strain MRC1, stronger effect = lower value 0.974 | locus YCL069W, strain vba3, stronger effect = lower value 0.978 | locus YCR088W, strain abp1, stronger effect = lower value 0.967 | locus YDL005C, strain med2, stronger effect = lower value 0.986 | locus YDL040C, strain nat1, stronger effect = lower value 0.994 | locus YDR001C, strain nth1, stronger effect = lower value 0.978 | locus YDR069C, strain doa4, stronger effect = lower value 0.988 | locus YDR137W, strain rgp1, stronger effect = lower value 0.977 | locus YDR159W, strain sac3, stronger effect = lower value 0.985 | locus YDR195W, strain ref2 0.957 | locus YDR297W, strain sur2, stronger effect = lower value 0.976 | locus YDR334W, strain swr1, stronger effect = lower value 0.944 | locus YDR335W, strain msn5, stronger effect = lower value 0.974 | locus YDR392W, strain spt3, stronger effect = lower value 0.977 | locus YEL003W, strain gim4, stronger effect = lower value 0.977 | locus YEL037C, strain rad23, stronger effect = lower value 0.937 | locus YEL061C, strain CIN8 (second series), stronger effect = lower value 0.979 | locus YER015W, strain faa2, stronger effect = lower value 0.981 | locus YER016W, strain bim1, stronger effect = lower value 0.99 | locus YER111C, strain swi4, stronger effect = lower value 0.993 | locus YER155C, strain BEM2 (second series), stronger effect = lower value 0.99 | locus YFR010W, strain ubp6, stronger effect = lower value 0.96 | locus YGL167C, strain pmr1, stronger effect = lower value 0.982 | locus YGL173C, strain kem1, stronger effect = lower value 0.983 | locus YGL227W, strain vid30, stronger effect = lower value 0.981 | locus YGL240W, strain doc1, stronger effect = lower value 0.991 | locus YGL253W, strain hxk2, stronger effect = lower value 0.998 | locus YHR013C, strain ard1, stronger effect = lower value 0.97 | locus YHR027C, strain rpn1, stronger effect = lower value 0.984 | locus YHR142W, strain chs7, stronger effect = lower value 0.947 | locus YJL092W, strain hpr5, stronger effect = lower value 0.978 | locus YJL095W, strain BCK1 (second series), stronger effect = lower value 0.984 | locus YJL115W, strain asf1, stronger effect = lower value 0.959 | locus YJL129C, strain trk1, stronger effect = lower value 0.971 | locus YJL154C, strain vps35, stronger effect = lower value 0.979 | locus YJL164C, strain tpk1, stronger effect = lower value 0.989 | locus YJL166W, strain qcr8, stronger effect = lower value 0.987 | locus YJL187C, strain SWE1, stronger effect = lower value 0.985 | locus YKL160W, strain elf1, stronger effect = lower value 0.975 | locus YKR026C, strain gcn3, stronger effect = lower value 0.963 | locus YKR091W, strain srl3, stronger effect = lower value 0.986 | locus YLL001W, strain dnm1, stronger effect = lower value 0.985 | locus YLL026W, stronger effect = lower value 0.98 | locus YLL041C, strain sdh2, stronger effect = lower value 0.973 | locus YLR027C, strain aat2, stronger effect = lower value 0.984 | locus YLR221C, strain rsa3, stronger effect = lower value 0.987 | locus YLR258W, strain gsy2, stronger effect = lower value 0.996 | locus YLR262C, strain YPT6 (second series), stronger effect = lower value 0.984 | locus YLR320W, strain mms22, stronger effect = lower value 0.99 | locus YLR342W, strain FKS1, stronger effect = lower value 0.987 | locus YLR357W, strain rsc2, stronger effect = lower value 0.977 | locus YLR370C, strain arc18, stronger effect = lower value 0.983 | locus YLR384C, strain iki3, stronger effect = lower value 0.991 | locus YML120C, strain ndi1, stronger effect = lower value 0.949 | locus YMR058W, strain fet3, stronger effect = lower value 0.966 | locus YMR125W, strain sto1, stronger effect = lower value 0.992 | locus YMR129W, stronger effect = lower value 0.981 | locus YMR205C, strain PFK2, stronger effect = lower value 0.994 | locus YMR231W, strain pep5, stronger effect = lower value 0.984 | locus YNL071W, strain lat1, stronger effect = lower value 0.977 | locus YNL209W, strain ssb2, stronger effect = lower value 0.982 | locus YNL248C, strain rpa49, stronger effect = lower value 0.94 | locus YNL322C, strain KRE1 (second series), stronger effect = lower value 0.984 | locus YNR049C, strain mso1, stronger effect = lower value 0.982 | locus YOR001W, strain rrp6, stronger effect = lower value 0.975 | locus YOR070C, strain gyp1, stronger effect = lower value 0.999 | locus YOR080W, strain dia2, stronger effect = lower value 0.974 | locus YOR083W, strain WHI5, stronger effect = lower value 0.975 | locus YOR106W, strain vam3, stronger effect = lower value 0.983 | locus YOR265W, strain rbl2, stronger effect = lower value 0.991 | locus YOR270C, strain vph1, stronger effect = lower value 0.983 | locus YOR290C, strain snf2, stronger effect = lower value 1.01 | locus YPL051W, strain arl3, stronger effect = lower value 0.981 | locus YPL078C, strain atp4, stronger effect = lower value 0.976 | locus YPL106C, strain sse1, stronger effect = lower value 0.984 | locus YPL240C, strain hsp82, stronger effect = lower value 0.971
